Pf growth 48h: inhibits P. falciparum growth in the first generation, 48 h | P. falciparum luciferase growth in erythrocytes, 48 h | Potency, µM (doses to about 28.7 µM), inactives show at the highest dose activity change, negative = inhibition, most hits filed as inhibitors | hit rate 5.9% among 310,000 | AID 504832; note: potency is the fitted concentration of half-maximal effect; % is set by controls: 0 for no effect and ±100 for the full control effect
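Cell-based growth assay: transgenic P. falciparum expressing firefly luciferase, cultured in red cells within RPMI 1640 containing 0.5% w/v Albumax, 24 mM bicarbonate and gentamycin. A drop in luciferase activity indicates inhibition.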
Pf growth 96h: P. falciparum growth inhibition at 96 hours; P. falciparum luciferase reporter growth, 96 h; Potency, µM (series often up to 28.7 µM), for inactives: at the highest dose activity change, negative = inhibition, hits mostly inhibitors; hit rate 6.9% among 320,000; note: potency is the fitted concentration of half-maximal effect; % is set by controls: 0 for no effect and ±100 for the full control effect
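P. falciparum expressing integrated firefly luciferase, in erythrocytes at 2% hematocrit, 0.05% parasitemia, incubated with compounds 96 h at 37 C, 5% CO2. Growth inhibition read as loss of luminescence; two-generation exposure targets delayed-death apicoplast inhibitors.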
Cycloheximide cs: affects cycloheximide protein synthesis inhibition readout, counter-screen | AID 2314 | max response, % | cell reporter, cycloheximide protein synthesis inhibition counterscreen | hit rate 12% among 300,000; in the data active = max response mostly above about 13%, no sharp cut-off; inactive = mostly below about 14%; note: read at 38.3 µM for the half of the compounds with a filed dose; 0% is about no effect
Shiga toxin inh: Shiga toxin inhibition | AID 2315 | inhibition, % at 38.7 µM | Vero cells, Shiga toxin protein synthesis inhibition reporter | hit rate 9.2% among 290,000; in the data active = inhibition mostly above about 28%, no sharp cut-off; inactive = mostly below about 43%; note: 0% is about no effect
NS1 function inh: blocks influenza NS1 protein function; Potency, µM (series often up to 46.1 µM), for inactives: top-dose activity, positive = more growth; hit rate 0.4% among 270,000; AID 2326; calls by dose curve; note: potency is the fitted concentration of half-maximal effect; actives are rising curves; nearly all actives have a fitted effect of over 50% in size
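Compounds were scored for reversing the slow growth caused by influenza A NS1 in S. cerevisiae, measured by optical density at 600 nm. Assay medium contained 2% galactose at pH 6.0; NS1-free yeast of the same strain were the positive control.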
SARS PLpro yeast: SARS-CoV PLP inhibition in yeast | hit rate 0.19% among 330,000 | AID 485353 | S. cerevisiae expressing SARS-CoV PLpro, growth rescue | Potency, µM (titrated, usually from 32.9 µM), for inactives: at the highest dose activity, positive = growth rescue, actives largely listed as activators; calls by dose curve; note: potency is the fitted concentration of half-maximal effect; 0% is about no effect; nearly all actives have a fitted effect of over 55% in size
* = called active by the depositor; [ ] = dose if it differs, or a comment. Rows were chosen to be rich in hits. Some 21% of all compounds tested hit in one or more screens of this group. Unless noted, calls come from the whole dose curve; as a rule, active = well fitted inhibition curve with a large enough effect; inconclusive = small, poorly fitted or top-dose-only effect, or another doubt; inactive = no such curve, though single readings can be large or run the other way.

For COCCCn1c(SCC(=O)Nc2cccc(C)n2)nnc1-c1ccco1 the results were Pf growth 48h -13.4%, Pf growth 96h -9.2%[5.75 µM], Cycloheximide cs -1.2, Shiga toxin inh -2.3, NS1 function inh 1.4% and SARS PLpro yeast 5.2%.
Screening CCn1c2ccccc2c2cc(NC(=O)CSc3nccc(=O)[nH]3)ccc21 returned Pf growth 48h inconclusive, Pf growth 96h -19.1%, Cycloheximide cs -1.9, Shiga toxin inh 27.2 and SARS PLpro yeast 8.3%.
Cc1nc(C)n(CCNS(=O)(=O)c2ccc(C)c(C)c2)n1 was read as Pf growth 48h 0.4%, Pf growth 96h inconclusive, Cycloheximide cs -9.0, Shiga toxin inh -2.9, NS1 function inh -3.5% and SARS PLpro yeast 0.1%.
For COc1cccc(NC(=O)COC(=O)c2ccco2)c1 the results were Pf growth 48h -12.1%, Pf growth 96h -8.2%, Cycloheximide cs 12.2*, Shiga toxin inh 41.5*, NS1 function inh -6.5% and SARS PLpro yeast -2.4%.
CCOc1cc(/C=C2\SC(N)=NC2=O)ccc1O was read as Pf growth 48h 0.0%, Pf growth 96h inconclusive, Cycloheximide cs 3.7, Shiga toxin inh 14.1, NS1 function inh 26.3% and SARS PLpro yeast 2.2%.
`O=C(NCCc1ccccc1)c1ccc(Cl)c(S(=O)(=O)N2CCCC2)c1` gave Pf growth 48h -16.4%, Pf growth 96h 10.4µM*, Cycloheximide cs 1.5, Shiga toxin inh -16.4, NS1 function inh -22.0% and SARS PLpro yeast -5.1%.
For CCCc1ccc(OCc2nc(-c3ccc(NC(=O)c4ccco4)cc3)no2)cc1 the results were Pf growth 48h inconclusive, Pf growth 96h inconclusive, Cycloheximide cs 47.0*, Shiga toxin inh 56.5, NS1 function inh -10.5% and SARS PLpro yeast -6.6%.
For CCCOc1ccccc1N/C(=N/c1nc(C)cc(C)n1)NC(=O)Nc1ccc(Cl)cc1 the results were Pf growth 48h 13.1µM*, Pf growth 96h 28.0%, Cycloheximide cs 6.7, Shiga toxin inh 25.3, NS1 function inh 7.9% and SARS PLpro yeast 1.9%.
CCOC(=O)c1ccc(NCc2cccnc2)cc1 was read as Pf growth 48h 55.8%, Pf growth 96h 10.5%, Cycloheximide cs 15.5*, Shiga toxin inh 44.6, NS1 function inh -28.1% and SARS PLpro yeast -4.4%.
Screening O=C(Nc1ccc(Cl)cn1)c1cccc2c(Br)cccc12 returned Pf growth 48h 16.0%[0.00184 µM], Pf growth 96h inconclusive, Cycloheximide cs 15.2, Shiga toxin inh 30.6, NS1 function inh 5.5% and SARS PLpro yeast 0.0%.
Screening O=C(COC(=O)c1ccc(Br)o1)NCC1CCCCC1 returned SARS PLpro yeast -7.2%.
For Clc1ccccc1-c1nnc(-c2ccc3c(c2)OCO3)o1 the results were Pf growth 48h inactive, Pf growth 96h inconclusive, Cycloheximide cs 28.5*, Shiga toxin inh 93.3* and SARS PLpro yeast -5.3%.
O=C(NCCO)c1cc2c([nH]c3ccccc32)c(-c2ccc(F)cc2)n1 was read as Pf growth 48h inconclusive, Pf growth 96h 14.7µM*, Cycloheximide cs -0.9, Shiga toxin inh 1.3, NS1 function inh 5.3% and SARS PLpro yeast 1.6%.
Screening Brc1ccc(CSc2nnc(-c3ccco3)o2)cc1 returned Pf growth 48h 19.4%, Pf growth 96h -1.6%, Cycloheximide cs 63.0*, Shiga toxin inh 69.1*, NS1 function inh -33.4% and SARS PLpro yeast -35.6%.
For CCOC(=O)c1ccc(N2CSC3=C(C#N)C(c4cccs4)CC(=O)N3C2)cc1 (stereo not given) the results were Pf growth 96h -5.9%, Cycloheximide cs 1.9, Shiga toxin inh -2.1, NS1 function inh -44.8% and SARS PLpro yeast 5.8%.
For COc1ccc(CCNC(=O)C2CCN(S(=O)(=O)c3cccc4nsnc34)CC2)cc1OC the results were Pf growth 48h inconclusive, Cycloheximide cs -1.7, Shiga toxin inh 22.7, NS1 function inh -13.5% and SARS PLpro yeast -0.2%.
`COc1cccc(C(=O)NCC(=O)OCC(=O)c2ccccc2)c1` gave Pf growth 48h -0.9%, Pf growth 96h 23.6%, Cycloheximide cs 29.0*, Shiga toxin inh 83.1*, NS1 function inh 11.9% and SARS PLpro yeast -5.1%.
`COc1ccc(C(C)(C)C)cc1NC(=O)COc1ccc(-c2nnco2)cc1` gave SARS PLpro yeast 1.3%.
Screening O=C(Nc1ccccc1)N(CCN1CCOCC1)Cc1ccccc1F returned Pf growth 48h 1.7%, Pf growth 96h 1.1%, Cycloheximide cs 15.2*, Shiga toxin inh -3.1, NS1 function inh 1.3% and SARS PLpro yeast 2.1%.
Screening Cc1ccc(NCc2ccc([N+](=O)[O-])s2)cc1 returned Pf growth 48h 22.5%, Pf growth 96h inconclusive, Cycloheximide cs 25.3*, Shiga toxin inh 49.0*, NS1 function inh -14.8% and SARS PLpro yeast -4.7%.
`Cc1ccn2c(-c3n[nH]c(=S)n3C)c(C)nc2c1` gave Pf growth 48h 7.1%, Pf growth 96h 2.8%, Cycloheximide cs 2.6, Shiga toxin inh 21.9, NS1 function inh 16.3% and SARS PLpro yeast -7.2%.
Screening Cc1cccc(N2CCN(C(=O)C3CCC(=O)N(C4CC4)C3)CC2)c1C (stereo not given) returned Pf growth 48h 6.1%, Pf growth 96h -15.9%, Cycloheximide cs 8.7, Shiga toxin inh 8.3, NS1 function inh 9.2% and SARS PLpro yeast 5.01µM*.
Screening CCc1ccccc1N(C(=O)c1cccs1)C1C=CS(=O)(=O)C1 (stereo not given) returned Pf growth 48h inconclusive, Pf growth 96h inconclusive, Cycloheximide cs -3.3, Shiga toxin inh 2.1, NS1 function inh -2.1% and SARS PLpro yeast 16.1%.
For COc1ccc(C)cc1NC(=O)CSc1nc2ccccc2nc1N1CCCCC1 the results were Pf growth 48h 4.15µM*, Pf growth 96h 20.3%, Cycloheximide cs -1.7, Shiga toxin inh -2.8, NS1 function inh inconclusive and SARS PLpro yeast -4.8%.
Screening Cc1ccc(S(=O)(=O)NC(=O)C2CCCCC2)cc1 returned Pf growth 48h -2.2%, Pf growth 96h 18.8% and SARS PLpro yeast 3.2%.
For O=C(Cn1cc(C(F)(F)F)ccc1=O)N1CCN(S(=O)(=O)c2ccc(Cl)cc2)CC1 the results were Pf growth 48h 2.94µM*, Pf growth 96h inconclusive, Cycloheximide cs -1.8, Shiga toxin inh 12.5, NS1 function inh -1.5% and SARS PLpro yeast 0.9%.
For COc1ccc(C(=O)OCC(=O)Nc2ccc(OC)c(S(=O)(=O)N3CCCCC3)c2)cc1[N+](=O)[O-] the results were Pf growth 48h -21.3%, Pf growth 96h 7.5% and SARS PLpro yeast -0.7%.
Screening COc1ccc(NC(=O)CN2CCN(c3ccccc3)CC2)cc1 returned Pf growth 48h 3.5%, Pf growth 96h 50.5%[5.75 µM], Cycloheximide cs -5.1, Shiga toxin inh -16.2, NS1 function inh -0.3% and SARS PLpro yeast -1.5%.
For NCCCCCc1cn(CC(=O)NCCCCCCCCCCC(=O)N2CCNCC2)nn1 the results were Pf growth 48h -17.3%, Pf growth 96h 114.4% and SARS PLpro yeast -0.8%.

From PubChem
